{"source": "PubChem BioAssay AID777", "about": "(Sanford-Burnham Center for Chemical Genomics, 2007)", "note": "In all, about 96,000 compounds went through this assay and about 19,000 (20%) were called active. These entries were drawn from the full list. A number with no mark means an inactive call.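 Rule for the calls: active = blocking of liver enzyme CYP2C9 beyond about 50% at 5 µM (limit read from the data); inactive = the rest.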"}
{"target": "Cytochrome P450 2C9 (Homo sapiens) (UniProt P11712)", "sequence (P11712 whole entry, looked up)": "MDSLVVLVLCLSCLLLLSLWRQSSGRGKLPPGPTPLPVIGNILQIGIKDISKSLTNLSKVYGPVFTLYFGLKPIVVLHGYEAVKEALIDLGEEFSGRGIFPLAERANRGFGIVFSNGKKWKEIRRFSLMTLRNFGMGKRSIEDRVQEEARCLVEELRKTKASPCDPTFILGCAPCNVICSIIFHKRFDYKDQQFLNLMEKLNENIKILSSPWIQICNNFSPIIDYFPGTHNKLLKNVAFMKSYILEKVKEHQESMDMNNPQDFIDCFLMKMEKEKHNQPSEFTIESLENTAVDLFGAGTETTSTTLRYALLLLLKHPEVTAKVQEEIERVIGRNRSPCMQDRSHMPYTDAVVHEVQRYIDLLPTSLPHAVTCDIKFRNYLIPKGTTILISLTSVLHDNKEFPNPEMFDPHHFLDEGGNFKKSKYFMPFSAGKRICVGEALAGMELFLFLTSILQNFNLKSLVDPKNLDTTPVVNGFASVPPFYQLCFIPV", "experiment": "blockers of cytochrome P450 2C9 activity – biochemical, luminescence, ADME assay, primary screen (AID 777)", "conditions": "CYP2C9 Supersomes, luciferin-H conversion, at 5 µM, active compounds read high"}
{"smiles": "CCS(=O)(=O)NCCc1ccc(OC)c(OC)c1", "inhibition": "0.1%"}
{"smiles": "Cn1nnnc1SCc1cc(=O)[nH]c2ccccc12", "inhibition": "14.5%"}
{"smiles": "CCC1CCCCN1C(=O)Nc1cccc(NC(=O)N2CCCCC2CC)c1", "note": "(stereo unspecified)", "inhibition": "-13.6%"}
{"smiles": "Nc1nnc(SCCN2C(=O)c3ccccc3S2(=O)=O)s1", "inhibition": "-0.2%"}
{"smiles": "CSCCC(NS(=O)(=O)c1ccc2c(c1)oc(=O)n2C)C(=O)NC1CCCc2ccccc21", "note": "(stereo unspecified)", "inhibition": "-0.6%"}
{"smiles": "CCCCSc1[nH]c(=O)c(C(=O)OCC)cc1C#N", "inhibition": "19.4%"}
{"smiles": "O=C(Cc1ccc(S(=O)(=O)N2CCCC2)s1)NC1CCCCCC1", "inhibition": "35.1%"}
{"smiles": "CN(C)S(=O)(=O)c1ccc(NC(=O)COC(=O)c2n[nH]c3ccccc23)cc1", "inhibition": "13.8%"}
{"smiles": "Cn1c(=O)n(CCc2ccccc2)c(=O)c2c1nc1n2CCCN1c1ccccc1", "inhibition": "14.3%"}
{"smiles": "O=c1[nH]c(-c2cccs2)nc2ccccc12", "inhibition": "3.1%"}
{"smiles": "O=[N+]([O-])c1cccc(-c2nnc3c4ccccc4c4ccccc4n23)c1", "inhibition": "11.9%"}
{"smiles": "Cc1cccc(-n2c(O)c(C=Nc3ccccc3N)c(=O)[nH]c2=O)c1", "inhibition": "0.2%"}
{"smiles": "CCOC(=O)CN(Cc1ccc(OC)c(OC)c1)S(=O)(=O)c1ccc(OC)cc1", "inhibition": "64% (active)"}
{"smiles": "O=C(CCS(=O)(=O)c1cccc2nsnc12)N1CCN(c2ccccc2F)CC1", "inhibition": "-136%"}
{"smiles": "CCCSc1nsc(N)n1", "inhibition": "16.4%"}
{"smiles": "COc1ccccc1NC(=O)CSc1nnc(Cn2nnc(-c3ccccc3)n2)n1-c1ccccc1", "inhibition": "40.2%"}
{"smiles": "CCCc1nc(-c2ccccc2O)n(-c2ccccc2)n1", "inhibition": "-16.7%"}
{"smiles": "O=C(/C=C/c1ccccc1)N/C(=C/c1ccccc1)C(=O)Nc1ccccc1O", "inhibition": "62.7% (active)"}
{"smiles": "Cc1ccc(NC(=O)CSc2nnc(-c3cnccn3)n2Cc2ccco2)cc1C", "inhibition": "22.7%"}
{"smiles": "O=C1[C@@H]2C(Cc3ccc(O)cc3)NC3(C(=O)Nc4ccc(F)cc43)[C@@H]2C(=O)N1c1ccc(F)cc1", "note": "(stereo partly specified)", "inhibition": "50.6% (active)"}
{"smiles": "Cc1ccc(SCC(=O)c2sc(-c3ccccc3)nc2C)cc1", "inhibition": "83.6% (active)"}
{"smiles": "CCC(=O)Nc1cccc(NC(=O)CSc2nnnn2C2CCCC2)c1", "inhibition": "16.4%"}
{"smiles": "C=CCNC(=O)CSc1nc2sc(C)c(C)c2c(=O)[nH]1", "inhibition": "58.1% (active)"}
{"smiles": "COc1ccc(S(=O)(=O)N2CCC(C(=O)N3CCOCC3)CC2)cc1OC", "inhibition": "43.3%"}
{"smiles": "Cc1ccc(-c2nc(CS(=O)CC(=O)NC3CCCC3)c(C)o2)cc1", "note": "(stereo unspecified)", "inhibition": "53% (active)"}
{"smiles": "Cc1ccc(OCCCC(=O)N2CCOCC2)c(C)c1", "inhibition": "4%"}
{"smiles": "Cc1cccc(OCc2nnc(SCc3nc4cc(C(F)(F)F)ccc4c(=O)[nH]3)o2)c1", "inhibition": "33%"}
{"smiles": "CC(c1ccco1)N(C(=O)c1ccc(S(=O)(=O)N2CCCCC2)cc1)c1ccccn1", "note": "(stereo unspecified)", "inhibition": "56.9% (active)"}
{"smiles": "COc1ccc(N2CCN(C(=O)CSc3nc4cc(OC)c(OC)cc4cc3C#N)CC2)cc1", "inhibition": "26.1%"}
{"smiles": "COC(=O)c1ccc2c(=O)n(CC3CCCO3)c(=S)[nH]c2c1", "note": "(stereo unspecified)", "inhibition": "6.5%"}
{"smiles": "Fc1cnc(N2CCOCC2)nc1NCc1ccccc1", "inhibition": "-1.5%"}
{"smiles": "COc1cccc(NC(=O)Cc2ccc(C)cc2)c1", "inhibition": "21.1%"}
{"smiles": "Cc1cc(NC(=O)COC(=O)c2ccc(F)c(S(=O)(=O)N3CCOCC3)c2)no1", "inhibition": "-0.2%"}
{"smiles": "Fc1ccc(CNc2nc3ccccc3n3nnnc23)cc1", "inhibition": "11.6%"}
{"smiles": "COc1cccc(N(CC(=O)NC2CCCC2)C(=O)Cn2nnc(-c3ccc(C)cc3)n2)c1", "inhibition": "59.1% (active)"}
{"smiles": "O=C(NCc1ccccn1)c1cnc2sccn2c1=O", "inhibition": "-4%"}
{"smiles": "O=C(CSc1nc2ccccc2o1)N1CCN(c2ccc(Cl)cc2)CC1", "inhibition": "-11.9%"}
{"smiles": "Cc1ccc(-n2c(=O)cc(N3CCN(Cc4ccccc4)CC3)[nH]c2=O)cc1", "inhibition": "22.1%"}
{"smiles": "COc1ccc(NC(=O)CN2CCN(S(=O)(=O)c3ccc(F)cc3)CC2)cc1Cl", "inhibition": "17.3%"}
{"smiles": "O=C(NC(=O)c1ccc(Cl)c(Cl)c1)OC1CCS(=O)(=O)C1", "note": "(stereo unspecified)", "inhibition": "-16.4%"}
{"smiles": "c1ccc(C2CCC(N3CCC(N4CCCCC4)CC3)CC2)cc1", "note": "(stereo unspecified)", "inhibition": "11%"}
{"smiles": "CCS(=O)(=O)N1CCC(C(=O)N2CCN(c3ccccc3)CC2)CC1", "inhibition": "9.9%"}
{"smiles": "COC(=O)c1sc(=S)n(-c2ccccc2)c1N", "inhibition": "3.7%"}
{"smiles": "Cc1n[nH]c(=S)n1/N=C/c1ccc(Br)o1", "inhibition": "4.5%"}
{"smiles": "CCOC(=O)C1CCN(C(=O)C2CCN(S(=O)(=O)CC)CC2)CC1", "inhibition": "-14.3%"}
{"smiles": "Cn1c(=O)c2c(ncn2CC(=O)N2CCN(c3ccccc3)CC2)n(C)c1=O", "inhibition": "6.8%"}
{"smiles": "COc1ccccc1CNS(=O)(=O)c1ccc(C)cc1", "inhibition": "-159%"}
{"smiles": "CCn1c(SCC(=O)NCC2CCCO2)nc2cc(S(=O)(=O)N3CCCCC3)ccc21", "note": "(stereo unspecified)", "inhibition": "50.2% (active)"}
{"smiles": "Cc1ccc(CNC(=O)C2CCCN2C(=O)NCc2ccccc2)cc1", "note": "(stereo unspecified)", "inhibition": "-10%"}
{"smiles": "Cc1csc(OCC(=O)Nc2ccc(C)c(C)c2)n1", "inhibition": "4.4%"}
{"smiles": "O=C(CN1CCOCC1)Nc1ccccc1", "inhibition": "11.4%"}
{"smiles": "O=C(OCCO)c1cc(Cl)c(C(=O)OCCO)cc1Cl", "inhibition": "48.4%"}
{"smiles": "COc1ccc(OC)c(/C=N/NC(=O)CSc2nnc(C)n2-c2ccccc2)c1", "inhibition": "20.2%"}
{"smiles": "COc1cccc(OCC(O)CN2CCN(CCO)CC2)c1", "note": "(stereo unspecified)", "inhibition": "-2.9%"}
{"smiles": "CCSc1nnc(NC(=O)Cc2ccccc2OC)s1", "inhibition": "42.4%"}
{"smiles": "Cc1ccc(-c2noc(CCC(=O)Nc3ccccc3N3CCN(C)CC3)n2)cc1", "inhibition": "48.1%"}
{"smiles": "Cc1ccc(C(=O)O)cc1S(=O)(=O)NCC1CCCO1", "note": "(stereo unspecified)", "inhibition": "5.8%"}
{"smiles": "COc1ccc(C(=O)NC(=S)NNC(=O)CCc2ccccc2)cc1", "inhibition": "33.8%"}
{"smiles": "Cc1cccc(N(CC(=O)N2CCOCC2)S(C)(=O)=O)c1", "inhibition": "3.8%"}
{"smiles": "Cc1cc(C(=O)OCC(=O)Nc2ccc(F)c(F)c2)c(C)o1", "inhibition": "61.2% (active)"}
{"smiles": "O=C(CSc1nnc(-c2ccco2)n1Cc1ccccc1)NC(=O)NCc1ccco1", "inhibition": "29.5%"}
{"smiles": "O=S(=O)(Cc1cc(Sc2ccccc2)nc(-c2ccccc2)n1)c1ccccc1", "inhibition": "52.5% (active)"}
{"smiles": "Cc1ccc(-n2c(Cc3cccs3)nnc2SCC(=O)OC(C)C)cc1", "inhibition": "67.5% (active)"}
{"smiles": "Cc1ccc(N)cc1-n1c(C)ccc1C", "inhibition": "-1.6%"}
{"smiles": "CCN1CCC(=NNC(=O)c2ccc(C)c([N+](=O)[O-])c2)CC1", "inhibition": "7.3%"}
{"smiles": "Cc1cc(C)nc(SC(C)C(=O)N/N=C/c2cccs2)n1", "note": "(stereo unspecified)", "inhibition": "41.1%"}
{"smiles": "O=C(CN1C(=O)CSc2ncccc21)N1CCOCC1", "inhibition": "41.4%"}
{"smiles": "COC(=O)N1CN(C(=O)OC)CN(C(=O)OC)C1", "inhibition": "-12.2%"}
{"smiles": "CCC(=O)Nc1cccc(NC(=O)CSc2nnc(-c3ccc(NS(C)(=O)=O)cc3)n2C)c1", "inhibition": "51.3% (active)"}
{"smiles": "CCOC(=O)CSc1nncc2ccc(OC)c(OC)c12", "inhibition": "4.3%"}
{"smiles": "CCc1ccc2c(c1)cc(CN(C(=S)Nc1ccccc1Cl)C1CC1)c1nnnn12", "inhibition": "-11.3%"}
{"smiles": "CC(Oc1ccc2ccccc2c1)C(=O)NNC(=S)NC(=O)c1ccco1", "note": "(stereo unspecified)", "inhibition": "85.3% (active)"}
{"smiles": "CCOC(=O)c1[nH]c2ccc(OC)cc2c1NC(=O)N1CCOCC1", "inhibition": "-9.2%"}
{"smiles": "CCC(O)CNc1nc(-n2nc(C)cc2C)nc2sc3c(c12)CC(C)(C)OC3", "note": "(stereo unspecified)", "inhibition": "19.9%"}
{"smiles": "CCCCCCCCOC1OC(CO)C(O)C(O)C1NC(C)=O", "note": "(stereo unspecified)", "inhibition": "-2.6%"}
{"smiles": "COc1ccc2occ(C(=O)c3ccc(N=C(C)N(C)C)cc3)c2c1", "inhibition": "-17.7%"}
{"smiles": "O=C(N/N=C\\c1cccc(Br)c1)c1ccccc1-n1cccc1", "inhibition": "66.3% (active)"}
{"smiles": "C[C@H](NC(=O)NCCc1ccccc1)C(=O)O", "inhibition": "2.2%"}
{"smiles": "CCOc1ccc(CCNC(=O)C2CCN(c3ccc(N4CCOCC4)nn3)CC2)cc1OCC", "inhibition": "14%"}
{"smiles": "COc1ccccc1CNC(=O)c1ccc(SC)cc1OC", "inhibition": "-50.7%"}
{"smiles": "N#CC(=C1SC=CS1)c1nc(-c2ccccc2)cs1", "inhibition": "52.9% (active)"}
{"smiles": "CCOC(=O)c1[nH]c(C)c(C(=O)OCC(=O)N2c3ccccc3CC2C)c1C", "note": "(stereo unspecified)", "inhibition": "10.7%"}
{"smiles": "CSc1cc(C)n(-c2ccccc2C)c(=S)c1C(C)=O", "inhibition": "14.1%"}
{"smiles": "CC1(N2CCOCC2)CC2(O)C(=[N+]1[O-])CCc1nonc12", "note": "(stereo unspecified)", "inhibition": "31.8%"}
{"smiles": "O=C(c1ccc(O)cc1)c1ccc(C(=O)O)c(C(=O)O)c1", "inhibition": "-15.8%"}
{"smiles": "CS(=O)(=O)N(CC(=O)NCc1ccco1)c1ccc2c(c1)OCO2", "inhibition": "2.2%"}
{"smiles": "O=C(Nc1nccs1)C1CCN(S(=O)(=O)c2ccc(Cl)c(C(F)(F)F)c2)CC1", "inhibition": "-45.5%"}
{"smiles": "O=C(CSc1nnc2ccccn12)c1ccccc1", "inhibition": "-8.3%"}
{"smiles": "CCn1c2ccccc2c2cc(NC(=S)N3CCOCC3)ccc21", "inhibition": "-46.3%"}
{"smiles": "CCOC(=O)C(=O)Nc1nc(-c2ccccc2)c(CC)s1", "inhibition": "2.4%"}
{"smiles": "O=[N+]([O-])c1ccccc1/C=N/n1c(COc2ccccc2)n[nH]c1=S", "inhibition": "8.7%"}
{"smiles": "C/C(=N\\NS(=O)(=O)c1ccc(Br)cc1)c1cccs1", "inhibition": "68% (active)"}
{"smiles": "Cc1ccc(-c2ccnc3nc(Sc4ncc(C(F)(F)F)cc4Cl)nn23)cc1", "inhibition": "9.8%"}
{"smiles": "COC(=O)c1cn(-c2ccccc2)nc1-c1cccnc1", "inhibition": "51.7% (active)"}
{"smiles": "O=C(Nc1ccncc1)c1c(F)cccc1F", "inhibition": "40.2%"}
{"smiles": "COc1ccc(CC(=O)c2ccc(O)cc2O)cc1OC", "inhibition": "53.9% (active)"}
